# Only some compounds are listed: those with a hit (about 27% of all), similar ones and a draw of the others.
# CYP2C19 act: activators of human cytochrome P450 2C19; activation factor at 5 µM; recombinant CYP2C19, luciferin-H EGE luminescence; stronger effect = higher value; 0 = fully inhibited enzyme, 1 = untreated enzyme; 96,000 tested, under 10 active;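 active = activation factor of at least 2 at 5 µM in the primary screen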;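 also: 0 = wells with 2.5 mM tranylcypromine and 1 = vehicle-only wells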
# CYP2C19 inh: blocks human cytochrome P450 2C19. AID 778. CYP2C19 Supersomes, luciferin-H EGE luminescence, 30 min. inhibition, % at 5 µM. 96,000 compounds, 21% hits;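 active = CYP2C19 inhibition above a set limit at 5 µM in the primary screen, cut at about 50% in these data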;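 also: plate controls were negative control wells for no effect and 2.5 mM tranylcypromine positive control for full effect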
# CYP2C9 inh: human CYP2C9 inhibition. inhibition, % at 5 µM. CYP2C9 Supersomes, luciferin-H conversion, luminescence. AID 777. 96,000 compounds, 20% hits;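 active = blocking of liver enzyme CYP2C9 beyond about 50% at 5 µM, limit read from the data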
# Target sequence (P11712 whole entry, looked up): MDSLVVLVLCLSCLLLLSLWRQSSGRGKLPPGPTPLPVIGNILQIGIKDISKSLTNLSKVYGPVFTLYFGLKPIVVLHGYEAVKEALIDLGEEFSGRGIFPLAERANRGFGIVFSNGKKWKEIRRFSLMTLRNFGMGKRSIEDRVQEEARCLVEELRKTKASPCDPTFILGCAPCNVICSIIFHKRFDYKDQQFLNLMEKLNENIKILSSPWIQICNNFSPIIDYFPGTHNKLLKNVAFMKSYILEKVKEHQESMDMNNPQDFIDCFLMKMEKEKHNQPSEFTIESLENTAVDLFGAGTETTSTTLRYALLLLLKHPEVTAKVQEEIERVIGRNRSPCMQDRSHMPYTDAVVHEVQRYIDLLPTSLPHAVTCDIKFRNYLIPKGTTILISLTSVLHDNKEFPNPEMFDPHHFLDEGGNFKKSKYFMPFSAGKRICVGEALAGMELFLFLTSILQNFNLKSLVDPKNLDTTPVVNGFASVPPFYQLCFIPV
# sEH inh: blocks human soluble epoxide hydrolase activity; 91,000 compounds, 0.34% hits; P34913; recombinant human sEH enzymatic activity assay; AID 707; inhibition, % at 2 µM; in the data active = inhibition above about 80%
# CYP2C9 act: increases human cytochrome P450 2C9 activity; 96,000 compounds, 1.4% hits; recombinant CYP2C9, luciferin-H conversion, luminescence; stronger effect = higher value; factor 1 = untreated enzyme, 0 = blocked; activation factor at 5 µM;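 active = activation factor of 2 or more for CYP2C9 at a 5 µM dose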;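 also: 0 = sulfaphenazole-blocked wells and 1 = vehicle-only wells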
# sEH activator: increases human soluble epoxide hydrolase activity; 91,000 compounds, 0.04% hits; activation, % at 2 µM; AID 717; purified human sEH enzymatic activity, activator screen; in the data active = activation above about 37%
# * marks the source's active call; other numbers are inactive results; . = no result shown.
SMILES,CYP2C19 act,CYP2C19 inh,CYP2C9 inh,sEH inh,CYP2C9 act,sEH activator
CC(C)C(c1nnnn1C1CCCC1)N(C)C1CCCCC1 (stereo not given),0.8,22,51*,6,0.5,-8
O=C(CO/N=C/c1ccccc1)N1c2ccccc2Oc2ccccc21,.,.,.,0,.,3
CC(C)C(=O)Nc1ccc(NC(=O)c2cccs2)cn1,0.9,10,25,.,0.8,.
CCCc1nnc(SCC(=O)N2CCCCC2)n1CC1CCCO1 (stereo not given),1,1,19,11,0.8,-12
COc1ccc(N2CCN(C(=O)c3ccc(C(C)(C)C)cc3)CC2)cc1,0.8,20,41,-11,0.6,10
O=C(Nc1ccc(Br)cc1)c1ccco1,1.1,-5,21,-2,0.8,0
CCOc1ccc(OCC)c(S(=O)(=O)N2CCCCC2C)c1 (stereo not given),0.1,89*,53*,23,0.5,-23
COc1ccc(C(=O)N[C@H]2COC(C)(C)O[C@H]2c2ccccc2)cc1,1,-1,-3,13,1,-11
Cc1cccc(-c2noc(CN(C(=O)C(c3ccccc3)c3ccccc3)C(C)C)n2)c1,0.9,11,51*,-9,0.5,10
COc1ccc(NC(=O)CSc2nc3ccccc3c(=O)n2CCNC(C)=O)c(OC)c1,0.5,48,51*,-4,0.5,5
CCOc1cc2[nH]c(=O)n(Cc3ccccc3)c(=O)c2cc1OCC,0.9,11,1,-3,1,7
COc1ccccc1-c1c(C)oc2cc(OC(=O)c3ccco3)ccc2c1=O,0.4,64*,55*,-7,0.4,8
COc1ccccc1N(CC(=O)N/N=C/c1ccc(OCC(=O)NCc2ccco2)cc1)S(=O)(=O)c1ccc(C)cc1,0.1,89*,96*,-5,0,4
CC1(C)CC(=O)C2=C(C1)Nc1ncnn1C2c1ccccn1 (stereo not given),1,-2,0,0,1,0
O=C(Cc1cc(=O)[nH]c(=O)[nH]1)N1CCC(Cc2ccccc2)CC1,.,.,.,-6,.,4
CCCCC1(C)NC(=O)N(CC(=O)Nc2ccc(S(=O)(=O)N3CCOCC3)cc2)C1=O (stereo not given),0.9,6,10,4,0.9,-5
COc1cc(/C=C2/N=C(C3CCCCC3)OC2=O)cc(OC)c1OC,1,5,62*,-6,0.4,10
Cc1cccc(Oc2ccc(C(=O)NC3CCSC3=O)cn2)c1C (stereo not given),1.1,-9,13,17,0.9,-17
CC(C)(C)c1cc(CN2CCCC(O)C2)c(O)c(C(C)(C)C)c1 (stereo not given),0.8,21,37,.,0.6,.
Cn1c(Cn2nnc3ccccc32)nnc1SCC(=O)N1CCc2ccccc21,1.1,-7,-4,-14,1,13
CN(Cc1ccccc1)S(=O)(=O)c1ccc2c(c1)n(C)c(=O)n2C,0.3,65*,4,-3,1,2
CC(=O)Nc1ccc(S(=O)(=O)N(C)c2ccc(O)cc2)cc1,0.9,12,13,-5,0.9,5
Cn1c2ccccc2c2c(C(=O)N3CCN(c4ccccc4)CC3)cn(C3CCCC3)c(=O)c21,0.6,40,52*,0,0.5,0
Cc1cccc(CSC2=NCCN2C(=O)C2CC2)c1,0.2,80*,28,2,0.7,1
CCCC(=O)Nc1nnc(Sc2ccc(N(C)C)cc2)s1,0.1,94*,-56,-2,1.6,0
SMILES,CYP2C19 act,CYP2C19 inh,CYP2C9 inh,sEH inh,CYP2C9 act,sEH activator
O=C(COc1c(F)c(F)cc(F)c1F)NC(=O)NC1CCCC1,0.7,27,12,22,0.9,-22
CCC(C)C(NC(=O)C1CCC(C)CC1)C(=O)NCc1ccccn1 (stereo not given),1,-4,-1,6,1,-8
CC1CCN(S(=O)(=O)c2ccc(NC(=O)Cn3nnc(-c4ccccc4F)n3)cc2)CC1,0.6,39,80*,36,0.2,-37
CC(Oc1ccc2oc(-c3ccccc3)c(C(=O)O)c2c1)C(=O)O (stereo not given),1.2,-20,-15,20,1.1,-18
O=S(=O)(NC1CCCC1)c1ccc(Br)s1,0,96*,61*,-10,0.4,10
COc1ccccc1-n1cnnc1SCC(=O)c1ccc[nH]1,0.4,59*,41,-2,0.6,4
N#Cc1cc2c(nc1SCC(=O)Nc1sc3c(c1C#N)CCC3)CCCCC2,1,0,16,-17,0.8,15
O=C(c1ccco1)N1CCN(S(=O)(=O)c2cccs2)CC1,0.1,88*,32,3,0.7,0
CCN(Cc1ccccc1)S(=O)(=O)c1ccc(C(=O)Nc2nnc(C3CC3)o2)cc1,1,2,88*,8,0.1,-4
O=C1CC(Sc2ncccn2)C(=O)N1c1ccccc1C(F)(F)F (stereo not given),0.4,59*,5,-7,0.9,5
CN1C(=O)N(S(=O)(=O)c2ccc(F)c(F)c2F)C(=O)C1(C)C,1,0,-7,-5,1.1,4
CC(C)NC(=O)COC(=O)c1ccc(NS(=O)(=O)c2ccc3c(c2)OCCO3)cc1,0.2,76*,97*,1,0,0
CCC(C)(C(=O)NC1CCCC1)N(C(=O)c1cnccn1)c1c(C)n(C)n(-c2ccccc2)c1=O (stereo not given),1.1,-14,-12,-17,1.1,12
CCCCN(CCCC)CCNC(=O)Cc1nc2c(c(=O)[nH]c(=O)n2C)n1C,1,1,0,12,1,-7
O=C(CCn1nnc2ccccc21)Nc1nnc(COc2ccccc2F)s1,0.7,32,10,25,0.9,-24
COc1cccc(OC)c1C(=O)OCC(=O)Nc1ccc(OC(F)(F)F)cc1,0.2,75*,99*,3,0,-2
CCOc1ccc(N/C=C/C(=O)c2ccc(OC)cc2)c([N+](=O)[O-])c1,0.7,26,-200,-18,3*,18
CC1(C)CC(=O)C2=C(C1)OC(N)=C(C#N)C2C#Cc1ccccc1 (stereo not given),0.8,15,69*,4,0.3,-4
Cc1ccc(N2C(=O)C(Cl)=C(NCCO)C2=O)c(C)c1,0.6,42,-14,4,1.1,-5
O=C(O)/C=C\C(=O)Nc1ccccc1C#Cc1ccccc1,1,3,62*,0,0.4,0
COc1ccccc1C1CC(c2c(-c3ccccc3)c3cc(Cl)ccc3[nH]c2=O)=NN1S(C)(=O)=O (stereo not given),0.7,28,60*,2,0.4,-1
CCC(C)NC(=O)CNC(=O)Cn1c(C)cc2ccccc2c1=O (stereo not given),0.9,11,-24,.,1.2,.
Clc1ccc(Cn2c(-c3cccnc3Cl)nc3ccccc32)c(Cl)c1,0.4,60*,58*,3,0.4,-1
Cn1cccc1C(=O)NC(=O)COC(=O)c1ccc(O)cc1,1,4,-313,4,4.1*,-6
Cc1cccc(CCNC(=O)CCc2nc(-c3ccccc3F)no2)c1,0.1,92*,82*,26,0.2,-26

# Screens (PubChem BioAssay)
